In PubChem BioAssay (NCI):
This is part of a sample that, as a whole, favours compounds with a hit. Of some 79,000 tested, about 15% had one in any assay. Calls of active or inactive are those of the source. Rule as the data show it: active = growth inhibition above about 70%; inactive = the rest.

Assays:
[1] = NCI Yeast Anticancer Drug Screen. Data for the rad50 strain (AID 155);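 also: 0% = growth of vehicle-only cultures of the same strain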; details: S. cerevisiae rad50 strain growth inhibition; at 50.0 µM; stronger effect = higher value
In short: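 Yeast carrying a defined DNA repair defect were exposed to test compounds, and growth was compared with vehicle-treated controls to give percent inhibition.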

[2] = NCI Yeast Anticancer Drug Screen. Data for the mec2-1 strain (AID 157); details: S. cerevisiae mec2-1 strain, at 50.0 µM, stronger effect = higher value
In short: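 mec2-1 yeast strain, carrying an alteration in DNA damage repair or cell cycle control, was exposed to compounds; growth inhibition was measured relative to vehicle-treated controls.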

[3] = NCI Yeast Anticancer Drug Screen. Data for the sgs1 mgt1 strain (AID 161);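 also: 0% = growth of cultures given vehicle only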; details: S. cerevisiae sgs1 mgt1 strain, at 50.0 µM, stronger effect = higher value
In short: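 This yeast growth screen uses a strain with defined DNA-repair lesions; compound-treated growth is compared with vehicle-treated growth.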

[4] = NCI Yeast Anticancer Drug Screen. Data for the cln2 rad14 strain (AID 165);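 also: 0% = growth equal to vehicle treated cultures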; details: S. cerevisiae cln2 rad14 strain, at 50.0 µM, stronger effect = higher value
In short: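 Yeast carrying cln2 and rad14 alterations (cell cycle control and DNA damage repair) were exposed to compounds. Growth inhibition was measured against vehicle-treated controls.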

[5] = NCI Yeast Anticancer Drug Screen. Data for the bub3 strain (AID 167); details: S. cerevisiae bub3 mutant strain, at 50.0 µM, stronger effect = higher value
In short: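 Compounds were applied to a genetically altered yeast strain carrying a cell-cycle control defect. Growth inhibition was scored against vehicle-treated controls.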

[6] = NCI Yeast Anticancer Drug Screen. Data for the mlh1 rad18 strain (AID 175); details: S. cerevisiae mlh1 rad18 strain growth inhibition; at 50.0 µM; stronger effect = higher value
In short: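 Growth inhibition of the yeast strain was measured after compound exposure and expressed relative to vehicle-treated controls. The strain carries defined defects in DNA damage repair.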

Measured: growth inhibition

COc1ccc(CC2=NCCc3cc(OCc4ccccc4)c(OC)cc32)cc1OCc1ccccc1
active: [5] 78.5% | [6] 93.8%
inactive: [1] 66.8% | [2] 55% | [3] 52.5% | [4] 30.6%

S=C=Nc1ccc(CSc2nc3ccccc3[nH]2)cc1
inactive: [1] 0.8% | [2] -9.25% | [3] 12.8% | [4] 2.4% | [5] 9.4% | [6] -11.2%

CCC(C)(CC)OC(=O)c1ccc([N+](=O)[O-])cc1
inactive: [1] -0.35% | [2] -0.45% | [3] 5.05% | [4] -7.4% | [5] 2.85% | [6] 43.3%

CCCCNC(=O)CC(C)C(=O)O (stereo unspecified)
inactive: [1] 2.8% | [2] -1.35% | [3] -6.1% | [4] -20.8% | [5] -1.55% | [6] 6.1%

CCCCN(CCCC)CCCCCCCCCCCO
inactive: [1] 38.7% | [2] -8.35% | [3] 34.5% | [4] -22.9% | [5] 30.8% | [6] 27.6%

CC(O)C(O)C(O)C(=O)C=O (stereo unspecified)
inactive: [1] 5.8% | [2] 29.1% | [3] 6.1% | [4] 14.2% | [5] -25.4% | [6] 10.4%

O=C(/C=N\O)Nc1ccccc1O
inactive: [1] 2.6% | [2] 4.3% | [3] -24.4% | [4] -11.6% | [5] -5.15% | [6] -1.9%

O=C(O)c1ccc(C(=O)c2ccccc2)c(C(=O)O)c1
inactive: [1] -4.05% | [2] -1.8% | [3] -19.3% | [4] -8.7% | [5] -62.9% | [6] -17.4%

COc1ccc2c(c1)C(=O)[C@]1(C)C3(C)OC(=O)C(c4ccccc43)[C@]21C (stereo partly specified)
inactive: [1] 2.6% | [2] -8.6% | [3] -13.8% | [4] 9.3% | [5] -17.6% | [6] 12.6%

CNCC(OC(C)C)c1ccc(O)c(O)c1 (stereo unspecified)
inactive: [1] -3.3% | [2] -2.85% | [3] -0.05% | [4] -36.4% | [5] -19.2% | [6] 16.2%

O=C(Oc1ccc[nH]c1=O)C1CCC1
inactive: [1] -15.3% | [2] 3% | [3] -0.55% | [4] 2.7% | [5] 12.8% | [6] -4.75%

CC1=N/C(=C/c2ccccc2)C(=O)O1
inactive: [1] 7.6% | [2] 0.75% | [3] 11.6% | [4] -26.7% | [5] 12.5% | [6] 10%

O=c1[nH]c(=O)c2nc[nH]c(=O)c2[nH]1
inactive: [1] -8.55% | [2] -8.45% | [3] -4.2% | [4] -3.55% | [5] -11.6% | [6] -13.2%

NC(N)=NC(N)=Nc1ccc(N=C(N)N=C(N)N)cc1
inactive: [1] 3.55% | [2] -12.7% | [3] -6.2% | [4] -0.75% | [5] 10.2% | [6] -1.3%

CC(C)(C)c1ccc(O)c(C(=O)O)c1
inactive: [1] 3.55% | [2] -0.95% | [3] -5.8% | [4] -4% | [5] -35.1% | [6] -23.2%

O=S(=O)(/C=C/c1ccc(Cl)cc1Cl)Cc1ccccc1CS(=O)(=O)/C=C/c1ccc(Cl)cc1Cl
inactive: [1] 4.85% | [2] 5.3% | [3] -27.6% | [4] -20.8% | [5] 6.95% | [6] -9.15%

CCOC(=O)c1ccccc1O
inactive: [1] -17.8% | [2] -5.8% | [3] -8.6% | [4] -38.4% | [5] -12.4% | [6] 9.5%

CCOC(=O)C(=O)NC12CC3CC(CC(C3)C1)C2
inactive: [1] -16.9% | [2] -17.6% | [3] 1.5% | [4] -4.45% | [5] 24.8% | [6] -8.3%

CCCCCCCCCCCCCCCCc1c(C)nc(N(C)C)oc1=O
inactive: [1] 18.8% | [2] 23% | [3] -4.4% | [4] 8.2% | [5] 21.1% | [6] 2.25%

Cc1ccc(S(=O)c2ccccc2[N+](=O)[O-])cc1 (stereo unspecified)
inactive: [1] 4.85% | [2] 9.45% | [3] 1.7% | [4] 22% | [5] -0.6% | [6] -2%

Cn1ccnc1CCc1ccc(F)cc1F
inactive: [1] -37.2% | [2] -20.8% | [3] -2.75% | [4] -0.15% | [5] -2.2% | [6] -22.2%

O=C(Nc1cccc(Cl)c1)OCc1ccccn1
inactive: [1] 37.6% | [2] 8.15% | [3] 6.9% | [4] -21.5% | [5] -0.95% | [6] 22.1%

COC(=O)c1cc([O-])c2sc(C)c(C)[n+]2n1
inactive: [1] 4.25% | [2] 19.6% | [3] 25.7% | [4] 35.6% | [5] -4.05% | [6] 2.55%

OCCN(CCO)c1ncnc2c1ncn2-c1ccc(CCCl)cc1
inactive: [1] 5.3% | [2] -3.1% | [3] -2.85% | [4] 6.05% | [5] 19% | [6] 0.1%

O=C(NC1CC1)C1CC1
inactive: [1] -20.2% | [2] -12.8% | [3] -1.45% | [4] -17.4% | [5] 1.7% | [6] -1.35%

N/N=C1/C(=N/O)CCc2nonc21
inactive: [1] 6.15% | [2] 6.5% | [3] 3.5% | [4] -8.3% | [5] -7.45% | [6] -27.1%

Cc1c2cnccc2c(CO)c2[nH]c3ccccc3c12
inactive: [1] 11.6% | [2] -10.2% | [3] 8.2% | [4] 4.6% | [5] -10.9% | [6] 59.7%

N#CC(C#N)=CNc1cccc(Cl)c1
inactive: [1] 34% | [2] 9.8% | [3] 29.2% | [4] 9.45% | [5] -1.05% | [6] 18.5%

O=C(O)CNS(=O)(=O)c1ccccc1
inactive: [1] -43.5% | [2] -7.7% | [3] -23.1% | [4] -24.6% | [5] -0.8% | [6] 6%

N#Cc1ccc(OCCCOc2ccccc2)cc1
inactive: [1] 4.2% | [2] 47.5% | [3] 20.8% | [4] -2.7% | [5] 37.4% | [6] 4.5%

O=[N+]([O-])c1nccn1CCCNc1c2ccccc2nc2ccccc12
inactive: [1] 25.1% | [2] 7.95% | [3] 27.8% | [4] 23.1% | [5] 6.5% | [6] 17.9%

COC(=O)c1c(C(=O)OC)c(C(c2ccccc2)c2ccccc2)n(-c2ccccc2)c1Cl
inactive: [1] -17.6% | [2] -21.1% | [3] 0.6% | [4] 0.65% | [5] -18.3% | [6] 1.2%

CCC1(CN(C)C)CC/C(=C\c2ccc(OC)cc2)C1=O (stereo unspecified)
inactive: [1] 8.8% | [2] 4.1% | [3] -9.2% | [4] -6.1% | [5] -5.8% | [6] 27.3%

O=C(O)c1ccccc1/C=N\N(CCO)C1=NCCN1
inactive: [1] 21.4% | [2] 13.1% | [3] 13.9% | [4] -25.1% | [5] 2.95% | [6] 19%

NC(=O)c1ccccc1[N+](=O)[O-]
inactive: [1] 3.75% | [2] -7% | [3] -16.4% | [4] 6.4% | [5] -16.1% | [6] -6.5%

O=S(=O)(Cl)c1ccc(I)cc1
inactive: [1] -5.2% | [2] -21.2% | [3] -12.3% | [4] 22.4% | [5] -2.2% | [6] -20.6%

CC(=O)c1cc2c(cc1C(C)C)CC[C@H]1[C@](C)(C#N)CCC[C@]21C
inactive: [1] 1% | [2] -1.15% | [3] 1.25% | [4] -26.6% | [5] 15.9% | [6] 31.3%

O=Cc1cccc2c([N+](=O)[O-])cccc12
inactive: [1] 55.5% | [2] 19.5% | [3] 32.6% | [4] 6.95% | [5] -1.9% | [6] 49.5%

CC(=O)OCC1OC(N2C(c3ccccc3)=CC(c3ccco3)C(C#N)=C2S)C(OC(C)=O)C(OC(C)=O)C1OC(C)=O (stereo unspecified)
inactive: [1] 0.95% | [2] -11.2% | [3] 13.8% | [4] 12.7% | [5] 2.05% | [6] 27.2%

N#Cc1ccc(NC(=O)C(CC(=O)OCc2ccccc2)NC(=O)OCc2ccccc2)cc1 (stereo unspecified)
inactive: [1] -2.75% | [2] 4.65% | [3] 3.85% | [4] 7.3% | [5] 50.8% | [6] -8.05%

O=[N+]([O-])c1ccc(N/N=C/c2ccccn2)nc1
inactive: [1] 8.1% | [2] -6.1% | [3] 10.1% | [4] -7.7% | [5] 6% | [6] 5.4%
